Results on 32 compounds are retold here after PubChem BioAssay (Tox21).

Test [1] deals with thyroid hormone receptor (rat, GH3 cells). Briefly: qHTS assay to identify small molecule agonists of the thyroid receptor (TR) signaling pathway (AID 743066; calls by dose curve).
Test [2] is described as follows: qHTS assay to identify small molecule antagonists of the estrogen receptor alpha (ER-alpha) signaling pathway - cell viability counter screen (AID 743074; calls by dose curve;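 further: HEK293 cells carrying ER-alpha-UAS-bla reporter stimulated with 17beta-estradiol; nearly all actives have a fitted effect of over 45% in size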; further: potency means the concentration at half of the fitted maximal effect). A general note: Quantitative high-throughput screening tests each substance at several concentrations.
Test [3] addresses Estrogen receptor (Homo sapiens) (UniProt P03372). Briefly: qHTS assay to identify small molecule agonists of the estrogen receptor alpha (ER-alpha) signaling pathway (AID 743075; calls by dose curve;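 further: HEK293 GripTite cells with ER-alpha and UAS-driven beta-lactamase reporter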; further: potency means the concentration at half of the fitted maximal effect).
Test [4] has the same target. The test can be described thus: qHTS assay to identify small molecule agonists of the estrogen receptor alpha (ER-alpha) signaling pathway using the BG1 cell line (AID 743079). Further: nearly all actives have a fitted effect of over 20% in size. Further: potency means the concentration at half of the fitted maximal effect.
Test [5] is described as follows: qHTS assay to identify small molecule antagonists of the estrogen receptor alpha (ER-alpha) signaling pathway using the BG1 cell line - cell viability counter screen (AID 743081).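 Further: compound given together with 17beta-estradiol as the ER stimulus; nearly all actives have a fitted effect of over 45% in size.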 Further: potency means the concentration at half of the fitted maximal effect.
A further test deals with Aromatase (Homo sapiens) (UniProt P11511). The test can be described thus: qHTS assay to identify aromatase inhibitors (AID 743083). Further: nearly all actives have a fitted effect of over 55% in size. Further: potency means the concentration at half of the fitted maximal effect.
Test [6] is described as follows: qHTS assay to identify aromatase inhibitors - cell viability counter screen (AID 743084).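 Further: cells stimulated with testosterone during compound exposure; nearly all actives have a fitted effect of over 55% in size.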 Further: potency means the concentration at half of the fitted maximal effect.
Test [7] deals with Aryl hydrocarbon receptor (Homo sapiens) (UniProt P35869). The test can be described thus: qHTS assay to identify small molecule that activate the aryl hydrocarbon receptor (AhR) signaling pathway (AID 743085). Further: nearly all actives have a fitted effect of over 15% in size. Further: potency means the concentration at half of the fitted maximal effect. The method in brief: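 Measured in HG2L7.5c1 cells: CellTiter-Fluor signal (30 min incubation, 37C) for viability, then luciferase luminescence (30 min, room temperature). Compound contact time was 24 h at 37C, following a 5 h pre-incubation.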

The nature of test [8]: qHTS assay to identify small molecule antagonists of the estrogen receptor alpha (ER-alpha) signaling pathway using the BG1 cell line (AID 743080; calls by dose curve;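 further: BG1 cells stimulated with 17beta-estradiol alongside compound; nearly all actives have a fitted effect of over 25% in size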; further: potency means the concentration at half of the fitted maximal effect). The method in brief: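 Luminescence from a 4×ERE-luciferase reporter in BG1-Luc-4E2 cells served as read-out. Cells, pre-cultured 5 days in stripped-serum phenol-red-free medium, were exposed to compound with 17beta-estradiol co-stimulation for 21.5 h at 37 C.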

“And” between values parts separate entries of the source, which are not always exact repeats. Equal entries are not always repeated. Where a structure was tested more than once in an assay, its records may differ in their call. The source made the active and inactive calls. Unless noted, the call rests on the fitted dose curve; in most records, active means well fitted curve in the direction sought with a large enough effect in the repeat runs; inconclusive means weak or mixed curves; inactive means no such curve, though single readings can be large; an effect the other way counts as inactive or inconclusive.

Aromatase (Homo sapiens), sequence (P11511 whole entry, looked up): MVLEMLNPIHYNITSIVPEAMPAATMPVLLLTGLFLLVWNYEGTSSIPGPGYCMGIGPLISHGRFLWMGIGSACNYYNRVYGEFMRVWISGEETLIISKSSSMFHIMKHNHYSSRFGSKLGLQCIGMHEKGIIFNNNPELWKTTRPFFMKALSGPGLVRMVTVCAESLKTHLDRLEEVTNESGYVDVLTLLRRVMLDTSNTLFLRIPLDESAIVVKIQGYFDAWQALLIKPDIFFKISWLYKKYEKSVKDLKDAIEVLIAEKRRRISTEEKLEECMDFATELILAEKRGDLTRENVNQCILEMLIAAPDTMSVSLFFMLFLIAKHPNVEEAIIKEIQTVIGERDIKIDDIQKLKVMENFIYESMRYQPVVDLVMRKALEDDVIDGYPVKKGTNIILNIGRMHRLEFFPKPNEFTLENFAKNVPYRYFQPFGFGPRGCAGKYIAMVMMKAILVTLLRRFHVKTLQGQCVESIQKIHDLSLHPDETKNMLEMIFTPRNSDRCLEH
Aryl hydrocarbon receptor (Homo sapiens), sequence (P35869 whole entry, looked up): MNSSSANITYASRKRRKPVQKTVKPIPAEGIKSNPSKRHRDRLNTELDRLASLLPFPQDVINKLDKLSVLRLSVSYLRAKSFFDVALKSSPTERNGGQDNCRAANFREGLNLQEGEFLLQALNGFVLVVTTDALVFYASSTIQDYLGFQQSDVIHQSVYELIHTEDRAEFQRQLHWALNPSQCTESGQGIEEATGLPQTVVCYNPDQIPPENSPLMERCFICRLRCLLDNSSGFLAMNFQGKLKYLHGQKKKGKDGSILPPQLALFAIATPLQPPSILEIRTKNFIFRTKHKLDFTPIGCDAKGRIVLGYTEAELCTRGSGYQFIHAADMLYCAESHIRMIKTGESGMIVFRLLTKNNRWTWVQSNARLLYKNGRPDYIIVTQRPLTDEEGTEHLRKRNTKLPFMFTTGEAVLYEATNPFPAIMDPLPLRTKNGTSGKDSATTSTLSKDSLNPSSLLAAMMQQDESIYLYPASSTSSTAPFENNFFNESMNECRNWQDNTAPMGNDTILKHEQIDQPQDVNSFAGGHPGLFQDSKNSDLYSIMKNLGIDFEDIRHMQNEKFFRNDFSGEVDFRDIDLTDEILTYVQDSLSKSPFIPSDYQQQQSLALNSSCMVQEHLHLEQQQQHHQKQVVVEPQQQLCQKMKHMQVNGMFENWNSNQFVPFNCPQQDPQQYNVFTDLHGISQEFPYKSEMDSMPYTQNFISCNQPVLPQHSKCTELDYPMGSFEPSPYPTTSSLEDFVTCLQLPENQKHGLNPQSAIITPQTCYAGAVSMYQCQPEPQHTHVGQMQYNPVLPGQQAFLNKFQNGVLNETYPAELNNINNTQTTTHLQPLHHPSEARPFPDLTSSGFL
Estrogen receptor (Homo sapiens), sequence (P03372 whole entry, looked up): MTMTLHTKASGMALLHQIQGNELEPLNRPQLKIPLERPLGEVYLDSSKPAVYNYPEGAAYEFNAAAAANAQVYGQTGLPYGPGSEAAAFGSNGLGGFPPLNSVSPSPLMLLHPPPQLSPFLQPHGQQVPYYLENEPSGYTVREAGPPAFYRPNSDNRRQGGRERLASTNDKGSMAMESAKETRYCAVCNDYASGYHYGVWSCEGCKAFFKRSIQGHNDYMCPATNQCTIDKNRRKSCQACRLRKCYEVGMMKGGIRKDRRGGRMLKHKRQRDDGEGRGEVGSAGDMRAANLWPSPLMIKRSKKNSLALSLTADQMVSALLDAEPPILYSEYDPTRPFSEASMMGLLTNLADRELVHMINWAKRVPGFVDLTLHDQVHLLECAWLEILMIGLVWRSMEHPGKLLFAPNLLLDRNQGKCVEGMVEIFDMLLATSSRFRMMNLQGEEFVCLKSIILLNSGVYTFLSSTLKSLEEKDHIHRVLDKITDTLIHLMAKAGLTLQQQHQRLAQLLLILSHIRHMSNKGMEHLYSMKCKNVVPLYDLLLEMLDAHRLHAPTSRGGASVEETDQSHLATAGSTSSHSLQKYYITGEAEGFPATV

In the case of `COC(=O)Nc1nc2ccc(S(=O)c3ccccc3)cc2[nH]1` (centres undefined), the Potency result (in test [1]; in test [2]; in test [3]; in test [4]; in test [5]; with Aromatase (Homo sapiens)) was “inactive” each time. The Potency result in [6] was “inactive”. In test [7], the Potency is 3.76 µM (active) and 3.06 µM (active).
For the compound `S=C(NC1CCCCC1)NC1CCCCC1`, the Potency result in test [1], in test [3], in test [5], in test [6] and in test [7] was “inactive” throughout. Further, the Potency in test [2] is 48.1 µM (active); in test [8], 75.5 µM (active) and 54.5 µM (active).
As for `Cn1cnc([N+](=O)[O-])c1Sc1ncnc2nc[nH]c12`, the Potency result (in test [1]; in test [2]; in [3]; in test [4]; in [5]; in the test with Aromatase (Homo sapiens)) was “inactive” each time. Also, the Potency result in [6] is “inactive”. Further, the Potency result in test [7] is “inactive and 19.2 µM (active)”.
Consider `C/C=C/C(=O)O`, for which the Potency result in [1], in test [2] and in test [5] was “inactive” in each case.
Consider `OC[C@H]1O[C@@H]2O[C@H]3[C@H](O)[C@@H](O)[C@@H](O[C@H]4[C@H](O)[C@@H](O)[C@@H](O[C@H]5[C@H](O)[C@@H](O)[C@@H](O[C@H]6[C@H](O)[C@@H](O)[C@@H](O[C@H]7[C@H](O)[C@@H](O)[C@@H](O[C@H]8[C@H](O)[C@@H](O)[C@@H](O[C@H]1[C@H](O)[C@H]2O)O[C@@H]8CO)O[C@@H]7CO)O[C@@H]6CO)O[C@@H]5CO)O[C@@H]4CO)O[C@@H]3CO`, for which the Potency result in test [1], in [2] and in [5] was “inactive” in each case.
In the case of `COc1ccc(C(=O)CC(=O)c2ccc(C(C)(C)C)cc2)cc1`, the Potency result (in [1]; in test [2]; in test [5]; in the test with Aromatase (Homo sapiens); in test [6]; in test [7]) was “inactive” each time.
Take `OC(CCl)CCl`: the Potency entry (in [1]; in [2]; in test [3]; in test [4]; in test [5]; in the test with Aromatase (Homo sapiens)) was “inactive” each time. The Potency entry in test [6] and in test [7] was “inactive” throughout.
Regarding `O=C=Nc1ccc(Cc2ccc(N=C=O)cc2)cc1`, the Potency result in [1], in test [2] and in test [5] was “inactive” throughout.
For `CCCCC(CC)COP(=O)(OCC(CC)CCCC)OCC(CC)CCCC` (centres undefined), the Potency result (in [1]; in [2]; in test [5]; with Aromatase (Homo sapiens); in [6]; in test [7]) was “inactive” throughout.
As for `c1ccc(Nc2ccccc2)cc1`, the Potency entry (in test [2]; in test [5]; with Aromatase (Homo sapiens); in [6]; in test [7]) was “inactive” each time.
Take `Brc1cc(Oc2cc(Br)c(Br)c(Br)c2Br)c(Br)c(Br)c1Br`: the Potency entry (in test [1]; in test [2]; in [5]; with Aromatase (Homo sapiens); in test [6]; in [7]) was “inactive” throughout.
Take `Cc1ccc(C(=O)c2cc(O)c(O)c([N+](=O)[O-])c2)cc1`: the Potency entry in test [1], in [6] and in [7] was “inactive” in each case. The Potency in [5] is 33.5 µM (active) and 54.5 µM (active).
Consider `CC(C)(C)NC(=O)[C@H]1CC[C@H]2[C@@H]3CC[C@H]4NC(=O)C=C[C@]4(C)[C@H]3CC[C@]12C`, for which the Potency result (in test [2]; in [3]; in test [4]; in test [8]; in [5]; with Aromatase (Homo sapiens)) was “inactive” throughout. In addition, the Potency entry in test [6] and in test [7] was “inactive” throughout.
`CC(C)Oc1ccc2c(=O)c(-c3ccccc3)coc2c1`: the Potency result (in [5]; with Aromatase (Homo sapiens); in [6]) was “inactive” throughout. In addition, the Potency in test [7] is 2.11 µM (active) and 4.73 µM (active).
`CN(C)C(=N)N=C(N)N`: the Potency entry in [1], in test [2], in test [5] and in test [6] was “inactive” each time.
In the case of `C=C(C)C1CC=C(C)CC1` (centres undefined), the Potency result (in [2]; in test [3]; in [4]; in test [5]; with Aromatase (Homo sapiens); in test [6]) was “inactive” in each case. Further, the Potency result in test [7] was “inactive”.
For `COc1ccc(OC)c(C(O)CNC(=O)CN)c1` (centres undefined), the Potency result (in test [2]; in test [3]; in [4]; in test [5]; with Aromatase (Homo sapiens); in [6]) was “inactive” throughout. Moreover, the Potency entry in [7] is “inactive”.
Take `NNc1ccc(C(=O)O)cc1`: the Potency result (in test [1]; in test [2]; in [5]; with Aromatase (Homo sapiens); in [6]; in test [7]) was “inactive” each time.
`C[Si](C)(C)O[Si](C)(C)C`: the Potency result (in test [1]; in test [2]; in [5]; in the test with Aromatase (Homo sapiens); in test [6]; in test [7]) was “inactive” in each case.
In the case of `CC(=O)c1ccccn1`, the Potency result (in [1]; in [2]; in [5]; in the test with Aromatase (Homo sapiens); in test [6]; in test [7]) was “inactive” throughout.
Consider `Nc1ncnc2nc[nH]c12`, for which the Potency result (in test [2]; in [3]; in test [4]; in test [5]; with Aromatase (Homo sapiens); in [6]) was “inactive” throughout. Besides, in test [7], the Potency entry is “inactive”.
As for `COc1cc([C@@H]2c3cc4c(cc3[C@H](O)[C@H]3COC(=O)[C@H]23)OCO4)cc(OC)c1OC`, the Potency result (in [1]; in [5]; in the test with Aromatase (Homo sapiens); in test [6]) was “inactive” each time.
In the case of `CCCC(=O)O`, the Potency entry (in test [2]; in [5]; with Aromatase (Homo sapiens); in [6]; in test [7]) was “inactive” each time.
For `CN(C)CCC=C1c2ccccc2CCc2ccccc21`, the Potency entry (in test [1]; in [3]; in [4]; in test [5]; with Aromatase (Homo sapiens); in test [6]) was “inactive” each time. Further, the Potency result in [7] was “inactive”.
On to `Clc1nc(Cl)c(Cl)c(Cl)c1Cl`, for which the Potency entry (in [1]; in test [2]; in test [5]; with Aromatase (Homo sapiens); in [6]; in test [7]) was “inactive” throughout.
For the compound `O=C1c2cccc(O)c2C(=O)c2c(O)cccc21`, the Potency result (in test [1]; in test [2]; with Aromatase (Homo sapiens); in test [6]; in [7]) was “inactive” each time.
As to `COc1c(Cl)c(Cl)c(Cl)c(Cl)c1Cl`, the Potency result (in test [1]; in test [2]; in test [5]; with Aromatase (Homo sapiens); in test [6]; in test [7]) was “inactive” each time.
`Nc1ccc(Nc2ccccc2)cc1`: the Potency entry (in test [2]; in test [3]; in test [4]; in test [8]; in test [5]; in the test with Aromatase (Homo sapiens)) was “inactive” in each case. The Potency entry in test [7] is “inactive”. The Potency in test [6] is 61.1 µM (active) and inactive.
On to `CCC(C)c1ccccc1O` (centres undefined), for which the Potency result (in test [1]; in test [5]; with Aromatase (Homo sapiens); in [6]; in test [7]) was “inactive” in each case.
In the case of `C#C[C@]1(O)CC[C@H]2[C@@H]3CCC4=Cc5oncc5C[C@]4(C)[C@H]3CC[C@@]21C`, the Potency result (in test [2]; in [5]; with Aromatase (Homo sapiens); in test [6]; in test [7]) was “inactive” each time. In addition, the Potency in [3] was 3.38 µM [inconclusive] (active) and 6.17 µM [activator] (active); in test [4], 668 nM (active) and 969 nM (active); in [8], “inactive and 61.1 µM (active)”.
With `CNCCCC12CCC(c3ccccc31)c1ccccc12`, the Potency entry in test [2] was “inactive and 49 µM (active)”; with Aromatase (Homo sapiens) it was “inactive and 30.6 µM (active)”; in [6], “inactive and 54.5 µM (active)”. Further, the Potency result in test [3], in test [4], in test [5] and in test [7] was “inactive” in each case.
For `CCOC(=O)C(C#N)=C(c1ccccc1)c1ccccc1`, the Potency result (in [1]; in test [2]; in test [5]; with Aromatase (Homo sapiens); in [6]; in [7]) was “inactive” throughout.
